Laboratory results from PubChem BioAssay AID1159580 (chemical genetic matrix, 2015).
The campaign covered roughly 5,500 compounds. About 2,000 (36%) were called active. Roughly 18% stayed inconclusive and do not appear here. No stated cut-off is given here; in the data, active means normalized growth mostly below about 0.91 (no sharp cut-off); inconclusive means no clear call, values can overlap the other calls; inactive means mostly above about 0.92. Some of the results follow.

Experiment: chemical genetic growth profiling, strain panel (AID 1159580);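 further: tested at 20 µM; growth read once vehicle control cultures reached saturation at 30 °C; 1 = growth at the plate median or of vehicle wells; lower values mean less growth of the strain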
Settings: growth OD

Measured: normalized growth

c1ccc(OCCOc2ccccn2)nc1
inactive: S. cerevisiae deletion strains, locus YAL013W, strain DEP1, hits give low values 1.03 | S. cerevisiae deletion strains, locus YBR229C, strain ROT2, hits give low values 0.999 | S. cerevisiae deletion strains, locus YCL061C, strain MRC1, hits give low values 0.992 | S. cerevisiae deletion strains, locus YDL101C, strain DUN1, hits give low values 1.01 | S. cerevisiae deletion strains, locus YDL134C, strain PPH21, hits give low values 0.994 | S. cerevisiae deletion strains, locus YDR150W, strain NUM1, hits give low values 0.972 | S. cerevisiae deletion strains, locus YEL061C, strain CIN8, hits give low values 1 | S. cerevisiae deletion strains, locus YGR078C, strain PAC10, hits give low values 1 | S. cerevisiae deletion strains, locus YHR030C, strain SLT2, hits give low values 1.06 | S. cerevisiae deletion strains, locus YHR087W, strain rtc3, hits give low values 0.992 | S. cerevisiae deletion strains, locus YJR043C, strain POL32, hits give low values 0.995 | S. cerevisiae deletion strains, locus YJR075W, strain HOC1, hits give low values 1 | S. cerevisiae deletion strains, locus YKL190W, strain CNB1, hits give low values 0.998 | S. cerevisiae deletion strains, locus YLR039C, strain RIC1, hits give low values 0.999 | S. cerevisiae deletion strains, locus YLR058C, strain SHM2 (second series), hits give low values 0.996 | S. cerevisiae deletion strains, locus YLR085C, strain ARP6, hits give low values 1 | S. cerevisiae deletion strains, locus YLR262C, strain YPT6, hits give low values 1.05 | S. cerevisiae deletion strains, locus YML094W, strain GIM5, hits give low values 1.01 | S. cerevisiae deletion strains, locus YMR219W, strain ESC1, hits give low values 1.01 | S. cerevisiae deletion strains, locus YMR263W, strain SAP30, hits give low values 0.985 | S. cerevisiae deletion strains, locus YMR307W, strain GAS1, hits give low values 0.959 | S. cerevisiae deletion strains, locus YNL128W, strain TEP1, hits give low values 1 | S. cerevisiae deletion strains, locus YNL153C, strain GIM3, hits give low values 0.997 | S. cerevisiae deletion strains, locus YNL298W, strain CLA4 (second series), hits give low values 0.978 | S. cerevisiae deletion strains, locus YNL322C, strain KRE1, hits give low values 1.01 | S. cerevisiae deletion strains, locus YNR030W, strain Alg12, hits give low values 1 | S. cerevisiae deletion strains, locus YPL055C, strain LGE1, hits give low values 0.982 | S. cerevisiae deletion strains, locus YPL241C, strain CIN2, hits give low values 0.988 | S. cerevisiae deletion strains, locus YPR135W, strain CTF4, hits give low values 1.13 | S. cerevisiae strains, strain wild type, hits give low values 1
